# High-throughput results as filed in PubChem BioAssay.
# PLK1 PBD inh = blocks phosphopeptide binding to human PLK1 polo-box domain | Plk1 PBD binding of FITC phosphopeptide, fluorescence polarization | P53350 | Potency, µM, actives largely listed as inhibitors | 360,000 tested, 2.8% active; further: series mostly up to about 57 µM; nearly all actives have a fitted effect of over 65% in size
# Target sequence (P53350 whole entry, looked up, the tested form may be a part): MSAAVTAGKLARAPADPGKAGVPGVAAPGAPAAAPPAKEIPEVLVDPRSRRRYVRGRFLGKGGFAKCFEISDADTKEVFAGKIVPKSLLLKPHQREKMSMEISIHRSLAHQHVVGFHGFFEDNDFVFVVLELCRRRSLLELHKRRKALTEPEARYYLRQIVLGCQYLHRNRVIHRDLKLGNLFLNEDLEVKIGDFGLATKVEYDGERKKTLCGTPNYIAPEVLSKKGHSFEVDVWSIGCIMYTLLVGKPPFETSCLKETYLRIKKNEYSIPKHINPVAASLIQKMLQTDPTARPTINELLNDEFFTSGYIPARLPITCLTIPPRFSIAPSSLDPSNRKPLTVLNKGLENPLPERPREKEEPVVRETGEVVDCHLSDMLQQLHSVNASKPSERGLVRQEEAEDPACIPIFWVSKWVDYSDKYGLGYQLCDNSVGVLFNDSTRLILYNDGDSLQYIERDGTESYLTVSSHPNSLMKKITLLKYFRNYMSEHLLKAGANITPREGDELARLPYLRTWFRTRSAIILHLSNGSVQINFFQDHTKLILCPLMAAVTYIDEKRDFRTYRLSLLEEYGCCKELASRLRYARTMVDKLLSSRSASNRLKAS
# BAZ2B inh = blocks human BAZ2B; Q9UIF8; AlphaScreen BAZ2B-H3K14Ac peptide displacement; Potency, µM (series often up to 114 µM), hits mostly inhibitors; 360,000 tested, 4.4% active; AID 504333; further: nearly all actives have a fitted effect of over 60% in size
#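 In this displacement format the biotinylated H3(5-23) peptide acetylated at Lys14 serves as ligand at 50 nM, with BAZ2B at 50 nM in PBS pH 7.4 containing 0.01% Tween-20. Donor and acceptor beads are 10 ug/mL final.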
# HP1b chromo inh = HP1-beta chromodomain-methylated histone interaction inhibition. P83916. AlphaScreen HP1-beta / biotin-H3K9me3 peptide binding. Potency, µM (doses to about 114 µM), actives largely listed as inhibitors. 390,000 tested, 0.56% active. AID 540317; further: nearly all actives have a fitted effect of over 70% in size
#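 HP1-beta protein (50 nM final) preincubated 30 min at room temperature with biotinylated H3(1-18)K9me3 peptide (50 nM) in PBS pH 7.4, 0.01% Tween-20, then compound added for 30 min. AlphaScreen streptavidin donor/nickel chelate acceptor beads (10 ug/mL final), 30 min dark, luminescence read.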
# G9a inh = G9a (human) methyltransferase inhibition; Potency, µM (titrated, usually from 102 µM), most hits filed as inhibitors; AID 504332; G9a H3K9 monomethylation, AlphaScreen, 2 h; 350,000 tested, 8.8% active; Q96KQ7; further: nearly all actives have a fitted effect of over 75% in size
#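 AlphaScreen detection with an anti-monomethyl H3K9 antibody quantified product after a 2 h room-temperature reaction containing 500 nM biotinylated H3K9 peptide, 20 µM SAM and 20 nM enzyme, which had been preincubated 15 min with compound.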
# VDR inh = inhibitors of human vitamin D receptor; AID 504847; P11473; VDR-SRC2-3 peptide fluorescence polarization, 2 h; 400,000 tested, 0.93% active; Potency, µM, hits mostly inhibitors
#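 Signal is fluorescence polarization, reporting how far test compounds block the interaction of VDR with the SRC2-3 coregulator peptide after a 2 h room-temperature incubation.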
# JMJD2A Tudor inh = JMJD2A Tudor domain (human) inhibition; AID 504339; AlphaScreen JMJD2A-Tudor / H3K4me3 peptide binding; 390,000 tested, 4.4% active; Potency, µM (doses to about 114 µM), actives largely listed as inhibitors; O75164; further: nearly all actives have a fitted effect of over 50% in size
# Hits are given with their value; – = inactive; ? = inconclusive; · = not tested or not shown; [ ] = remark or other dose. Shown are actives, neighbours in structure and some others; about 11% of the full set was active somewhere. The call rests on the fitted dose curve; in most records, active means well fitted curve in the direction sought with a large enough effect; inconclusive means small, poorly fitted or top-dose-only effect, or another doubt; inactive means no such curve, though single readings can be large; an effect the other way counts as inactive or inconclusive.
SMILES,PLK1 PBD inh,BAZ2B inh,HP1b chromo inh,G9a inh,VDR inh,JMJD2A Tudor inh
Cc1c(Cl)cccc1NC(=O)CSc1ncnc2c1sc1ccccc12,·,–,–,–,–,–
Nc1c(S(=O)(=O)O)cc(Nc2cccc3ccccc23)c2c1C(=O)c1ccccc1C2=O,·,·,·,·,35µM,·
Cc1ccc(NC(=O)Cn2c(=S)[nH]c3ccccc32)cc1,24µM,–,?,3.5µM,–,–
COC(=O)CSc1nc(C)c(C)c(C)c1C(N)=O,–,–,–,–,–,–
CC(C)(C)c1ccc(OCC(O)CSc2ncn[nH]2)cc1 (configuration not stated),–,–,–,8.9µM,–,32µM
O=C1CCCCCN1C(=O)c1ccccc1,–,·,–,·,–,–
c1coc(-c2nc3nc4ccccc4nc3n2-c2ccc3c(c2)OCCO3)c1,–,–,–,–[2.33 µM],–,–
O=C(c1ccc(CS(=O)Cc2cccc(Cl)c2)o1)N1CCN(C2CCCCC2)CC1 (configuration not stated),–,–,–,–,–,–
Cc1nc2ncccn2c1-c1csc(Nc2ccc(N(C)C)cc2)n1,–,32µM,?,7.9µM,–,28µM
COC(=O)C1(C)NC(c2ccccc2C)C2C(=O)N(c3ccc(F)cc3)C(=O)C21 (configuration not stated),30µM,–,–,–,–,?
Cc1ccc(C(=O)N2C(=O)C(c3ccccc3)Oc3ccccc32)cc1 (configuration not stated),–,–,–,–,–,–
COc1ccc(NC(=O)CN(C)C(=O)c2ccc3c(c2)CC(c2ccccc2)OC3=O)cc1 (configuration not stated),–,·,·,·,·,·
O=C(O)C1CCCN(S(=O)(=O)c2cccs2)C1 (configuration not stated),–,–,–,–,–,–
O=C(NCCN1CCN(C(=O)c2ccc(Br)cc2)CC1)c1ccc(Br)cc1,–,–,–,–,–,–
COc1ccc(/C=N/NC(=O)c2ccccc2O)cc1Cn1cc([N+](=O)[O-])cn1,–,–,–,–,–,–[11.4 µM]
COc1ccc(S(=O)(=O)Cc2ccc(C(=O)N3CCN(Cc4ccccc4)CC3)o2)cc1,–,–,–,35µM,–,–
COc1cc(/C=N/n2cc(-c3ccccc3)[nH]c2=S)cc(OC)c1O,–,–,–,0.5µM,–,1.3µM
CCCNC(=O)C(Cc1ccc(Cl)cc1)NC(=O)c1ccc(-c2ccccc2)cc1 (configuration not stated),–,–,–,–[2.33 µM],–,–
Cc1ccc(/C([O-])=C(/C(=S)NCc2ccc3c(c2)OCO3)[n+]2ccc(N(C)C)cc2)c(C)c1,?,?,–,50µM,–,?
O=C(N/N=C/C=C/c1ccco1)c1cnccn1,–,–,–,45µM,?,50µM
CSc1nnc2c3cc(F)ccc3n(Cc3ccccc3)c2n1,–,–,–,–[12.7 µM],–,–
CN(C)CCN(C(=O)c1ccc2ccccc2c1)c1nc2ccc(F)cc2s1,–,–,–,44.7µM,–,?
CCCCCN(C(=O)CCC(=O)OCC(=O)N(CC)C1CCCCC1)c1c(N)n(CCCC)c(=O)[nH]c1=O,–,–,–,–,–,–
Nc1c(S(=O)(=O)O)cc(Nc2ccc(Cl)cc2)c2c1C(=O)c1ccccc1C2=O,·,·,·,·,32µM,·
CC1=C(C(=O)N2CCOCC2)C(c2ccc(Br)cc2)NC(=S)N1c1ccccc1 (configuration not stated),–,–,–,–,?,–
SMILES,PLK1 PBD inh,BAZ2B inh,HP1b chromo inh,G9a inh,VDR inh,JMJD2A Tudor inh
O=C(Nc1ccc(C(=O)O)cc1)/C(=C\c1ccc2c(c1)OCO2)NC(=O)c1ccc(Br)o1,27µM,–,–,–,–,45µM
O=C1C(=O)N(c2ccccn2)C(c2ccc(Br)cc2)/C1=C(/O)c1ccc(Br)cc1 (configuration not stated),–,–,–,44.7µM,–,–
COc1ccc(OC)c(/C=C2\SC(=S)N(NS(=O)(=O)c3ccc(C)cc3)C2=O)c1,27µM,?,?,–[2.33 µM],?,50µM
CCOC(=O)c1cc(-c2ccc(C)cc2)n(CCC(=O)NCCN(C)C)c1C,–,50.1µM,–,?,–,?
CC(C)NC(=O)N1CC[C@@]2(CCCN(C(=O)Oc3ccccc3)C2)C1,·,·,·,–[12.7 µM],–,·
Cc1ccc(C(=O)Nc2cc3[nH]c(=O)oc3cc2C)cc1,–,–,–,–,–,–
CCOC(=O)c1sc2nccc(N(C)C)c2c1N=CNOCc1ccccc1,–,–,–,–,–,–
CCN1CCN(CC(=O)c2cc(Cl)ccc2Cl)CC1,–,–,–,14.1µM,–,–
CCN(CC)S(=O)(=O)c1cccc(-c2n[nH]c(=S)n2CC(C)C)c1,–,–,–,3.2µM,–,10µM
O=C(NC(=S)Nc1cccc2c(O)cccc12)c1ccco1,23.8µM,?,?,·,–,?
Cc1ccccc1S(=O)(=O)Cc1ccc(C(=O)NC2CCCC2)o1,–,–,–,–,–,–
O=C(O)/C=C/C(=O)Nc1ccc(SC(F)(F)C(F)(F)C(F)(F)F)cc1,?,–,–,–,?,–
CC(=O)OCC1=C(C(=O)O)N2C(=O)C(NC(=O)CCn3nc(C(F)(F)F)c(Br)c3C3CC3)C2SC1 (configuration not stated),?,–,–,39.8µM,39.8µM,–
O=[N+]([O-])c1ccccc1/C=N/NC1=NCCCCC1,–,–,–,–,–,–
O=C1CC(/C=C/c2ccco2)=Nc2ccccc2N1,–,–,–,45µM,–,–
O=C(OC(C(=O)NCc1ccc(F)cc1)c1ccccc1)c1ccco1 (configuration not stated),–,–,–,–,–,–
COc1ccc(C(=O)NCCn2cc(SCC(=O)Nc3nnc(C)s3)c3ccccc32)cc1,–,·,–,·,–,–
COCCOC(=O)C1=C(C)NC(=O)NC1c1ccc(-c2ccc(F)cc2)o1 (configuration not stated),–,–,–,50µM,–,–
CC(=O)NS(=O)(=O)c1ccc(NC(=O)c2cc3c(=O)n4ccccc4nc3s2)cc1,–,–,–,·,–,–
Cc1cc(C(=O)Nc2c(F)cc(F)cc2Br)c(C)o1,–,–,–,–[12.7 µM],?,–
O=C(Nc1ccccc1)c1sc2cc(C(F)(F)F)cnc2c1-c1cccs1,3µM,–,–,?,?,28µM
Cc1ccc2c(c1)c1c(n2CC(O)CN2CCCCCC2)CCCC1 (configuration not stated),–,35.5µM,?,?,–,?
CC(C)(C)c1ccc(CNC(=O)C2CCCN2C(=O)Nc2ccccc2)cc1 (configuration not stated),–,–,–,–,–,–
O=Cc1ccccc1OCCOc1ccc([N+](=O)[O-])cc1,27µM,–,–,–,?,–
O=[N+]([O-])c1ccc(NCCc2ccccc2)c(Br)c1,–,?,–,–,–,–
CC(=O)NC1=NN(C(C)=O)C(c2ccccc2)S1 (configuration not stated),4.7µM,–,–,–,?,11µM
COC(=O)c1cn(NC(=O)c2cnccn2)c(=O)c2ccccc12,–,7.1µM,–,?,–,11µM
CCCc1cnc2c(c1SCc1ccc(C(F)(F)F)cc1)c(=O)n(C)c(=O)n2C,·,–,–,?,–,–
CCn1c(CC(=O)Nc2ccc(C)cc2)n[nH]c1=S,–,?,–,5µM,–,3.5µM
